From PubChem BioAssay (NCI)
Compounds without any hit were thinned out: in the full panel of roughly 79,000, 15% have a hit. A number with no mark means an inactive call. The source made the active and inactive calls. Cut-off read from the data, not from the text of the source: active = growth inhibition above about 70%; inactive = the rest.

Tests used:
[1] = NCI Yeast Anticancer Drug Screen. Data for the rad52 strain (AID 147);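 note: 0% = growth of vehicle-treated control cultures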; settings: S. cerevisiae rad52 mutant growth inhibition, active compounds read high
Summary of the method: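 Growth of repair-deficient yeast cells was compared between compound-treated and vehicle-treated cultures to give percent inhibition.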

[2] = NCI Yeast Anticancer Drug Screen. Data for the rad50EPP+ strain (AID 151);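 note: 0% = growth of vehicle-treated control cultures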; settings: S. cerevisiae rad50 mutant strain, active compounds read high
Summary of the method: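 Measured: growth inhibition of rad50EPP+ yeast. Reference: vehicle-treated controls. Screen uses strains with defined genetic alterations in DNA damage repair or cell cycle control.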

[3] = NCI Yeast Anticancer Drug Screen. Data for the mgt1 strain (AID 153); settings: S. cerevisiae mgt1 mutant growth inhibition, active compounds read high
Summary of the method: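 Compounds were applied to mgt1 mutant yeast, and growth was then compared against vehicle-treated control cultures to give percent inhibition.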

[4] = NCI Yeast Anticancer Drug Screen. Data for the rad50 strain (AID 155);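 note: 0% = growth of vehicle-only cultures of the same strain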; settings: S. cerevisiae rad50 strain growth inhibition, active compounds read high
Summary of the method: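 Genetically altered yeast (DNA repair pathway); compound treatment; growth inhibition vs vehicle ctrl.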

[5] = NCI Yeast Anticancer Drug Screen. Data for the mec2-1 strain (AID 157); settings: S. cerevisiae mec2-1 strain, active compounds read high
Summary of the method: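 Compounds were applied to mec2-1 yeast cells. Their growth was then compared with that of vehicle-treated cultures to give growth inhibition.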

[6] = NCI Yeast Anticancer Drug Screen. Data for the rad14 strain (AID 159);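 note: 0% = growth of vehicle-treated control cultures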; settings: S. cerevisiae rad14 strain growth inhibition, active compounds read high
Summary of the method: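 Test compounds were applied to a repair-deficient yeast strain. Its growth was then compared with that of cultures given vehicle alone, and inhibition was expressed relative to those controls.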

[7] = NCI Yeast Anticancer Drug Screen. Data for the sgs1 mgt1 strain (AID 161);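 note: 0% = growth of cultures given vehicle only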; settings: S. cerevisiae sgs1 mgt1 strain, active compounds read high
Summary of the method: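 Growth of a repair-deficient yeast mutant was monitored after compound treatment and expressed as inhibition relative to vehicle-treated cultures.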

[8] = NCI Yeast Anticancer Drug Screen. Data for the CLN2oe strain (AID 163);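 note: 0% = growth of vehicle-only control cultures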; settings: S. cerevisiae CLN2oe strain, active compounds read high
Summary of the method: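 Cells of an engineered yeast line with disturbed cell-cycle regulation are treated with compound. Inhibition of growth is then calculated relative to the vehicle-treated reference.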

[9] = NCI Yeast Anticancer Drug Screen. Data for the cln2 rad14 strain (AID 165);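 note: 0% = growth equal to vehicle treated cultures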; settings: S. cerevisiae cln2 rad14 strain, active compounds read high
Summary of the method: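 Strain: cln2 rad14 yeast, altered in cell cycle control and DNA damage repair. Read-out: growth inhibition vs vehicle.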

[10] = NCI Yeast Anticancer Drug Screen. Data for the bub3 strain (AID 167); settings: S. cerevisiae bub3 mutant strain, active compounds read high
Summary of the method: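 Yeast carrying a defined mutation is treated with each compound, and growth is compared with that of vehicle-exposed cells to give inhibition.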

[11] = NCI Yeast Anticancer Drug Screen. Data for the wt2 strain (AID 169);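 note: 0% = growth of vehicle-treated yeast cultures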; settings: S. cerevisiae wt2 strain growth inhibition, active compounds read high
Summary of the method: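 Growth of compound-treated yeast is measured and expressed as inhibition relative to vehicle-only controls.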

[12] = NCI Yeast Anticancer Drug Screen. Data for the mlh1 strain (AID 171);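 note: 0% = growth of vehicle-treated control cultures of the same strain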; settings: S. cerevisiae mlh1 strain growth inhibition, active compounds read high
Summary of the method: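 Test agents were incubated with yeast bearing a defined DNA damage repair or cell cycle control alteration; values are growth inhibition normalised to vehicle-treated cultures.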

[13] = NCI Yeast Anticancer Drug Screen. Data for the mlh1 rad18 strain (AID 175); settings: S. cerevisiae mlh1 rad18 strain growth inhibition, active compounds read high
Summary of the method: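 A repair-deficient yeast strain is exposed to test compound, and growth is scored relative to vehicle-treated controls.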

[14] = NCI Yeast Anticancer Drug Screen. Data for the rad18 strain (AID 177); settings: S. cerevisiae rad18 mutant growth inhibition, active compounds read high
Summary of the method: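 DNA-repair-defective yeast; compound treatment; growth inhibition scored against vehicle.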

[15] = at 5.0 µM (retest, dose inferred, filed as 0.5)
[16] = at 50.0 µM (retest, dose inferred, filed as 5.0)

## CCOC(=O)C#Cc1ccc([N+](=O)[O-])cc1
[1]; at 1.2 µM
  growth inhibition: 0%
[1]; at 3.7 µM
  growth inhibition: -1%
[1]; at 11.0 µM
  growth inhibition: -6%
[1]; at 33.0 µM
  growth inhibition: 3%
[1]; at 100.0 µM
  growth inhibition: 17%
[2]; at 1.2 µM
  growth inhibition: 8%
[2]; at 3.7 µM
  growth inhibition: 4%
[2]; at 11.0 µM
  growth inhibition: 7%
[2]; at 33.0 µM
  growth inhibition: 23%
[2]; at 100.0 µM
  growth inhibition: 61%
[3]; at 1.2 µM
  growth inhibition: 1%
[3]; at 3.7 µM
  growth inhibition: -4%
[3]; at 11.0 µM
  growth inhibition: -6%
[3]; at 33.0 µM
  growth inhibition: 5%
[3]; at 100.0 µM
  growth inhibition: 12%
[4]; at 1.2 µM
  growth inhibition: 0%
[4]; at 3.7 µM
  growth inhibition: 4%
[4]; [15]
  growth inhibition: 15%
[4]; at 11.0 µM
  growth inhibition: 3%
[4]; at 33.0 µM
  growth inhibition: 18%
[4]; [16]
  growth inhibition: 50%
[4]; at 50.0 µM
  growth inhibition: 96% (active)
[4]; at 100.0 µM
  growth inhibition: 46%
[5]; at 1.2 µM
  growth inhibition: 4%
[5]; at 3.7 µM
  growth inhibition: -5%
[5]; [15]
  growth inhibition: 12%
[5]; at 11.0 µM
  growth inhibition: 7%
[5]; at 33.0 µM
  growth inhibition: -1%
[5]; [16]
  growth inhibition: 36%
[5]; at 50.0 µM
  growth inhibition: 95% (active)
[5]; at 100.0 µM
  growth inhibition: 6%
[6]; at 1.2 µM
  growth inhibition: 1%
[6]; at 3.7 µM
  growth inhibition: -4%
[6]; at 11.0 µM
  growth inhibition: 4%
[6]; at 33.0 µM
  growth inhibition: 4%
[6]; at 100.0 µM
  growth inhibition: 5%
[7]; [15]
  growth inhibition: 31%
[7]; [16]
  growth inhibition: 72% (active)
[7]; at 50.0 µM
  growth inhibition: 50.5%
[8]; at 1.2 µM
  growth inhibition: 1%
[8]; at 3.7 µM
  growth inhibition: -2%
[8]; at 11.0 µM
  growth inhibition: -3%
[8]; at 33.0 µM
  growth inhibition: 2%
[8]; at 100.0 µM
  growth inhibition: 10%
[9]; [15]
  growth inhibition: -43%
[9]; [16]
  growth inhibition: -7%
[9]; at 50.0 µM
  growth inhibition: 96.8% (active)
[10]; at 1.2 µM
  growth inhibition: -10%
[10]; at 3.7 µM
  growth inhibition: -24%
[10]; [15]
  growth inhibition: -10%
[10]; at 11.0 µM
  growth inhibition: -1%
[10]; at 33.0 µM
  growth inhibition: 1%
[10]; [16]
  growth inhibition: 28%
[10]; at 50.0 µM
  growth inhibition: 95.5% (active)
[10]; at 100.0 µM
  growth inhibition: -8%
[11]; at 1.2 µM
  growth inhibition: -1%
[11]; at 3.7 µM
  growth inhibition: 1%
[11]; at 11.0 µM
  growth inhibition: 4%
[11]; at 33.0 µM
  growth inhibition: 7%
[11]; at 100.0 µM
  growth inhibition: 11%
[12]; at 1.2 µM
  growth inhibition: -4%
[12]; at 3.7 µM
  growth inhibition: -3%
[12]; at 11.0 µM
  growth inhibition: -10%
[12]; at 33.0 µM
  growth inhibition: -21%
[12]; at 100.0 µM
  growth inhibition: -5%
[13]; [15]
  growth inhibition: -20%
[13]; [16]
  growth inhibition: 63%
[13]; at 50.0 µM
  growth inhibition: 96.8% (active)
[14]; at 1.2 µM
  growth inhibition: -1%
[14]; at 3.7 µM
  growth inhibition: -2%
[14]; at 11.0 µM
  growth inhibition: 0%
[14]; at 33.0 µM
  growth inhibition: 15%
[14]; at 100.0 µM
  growth inhibition: 64%
